Data from PubChem BioAssay (Tox21).
Results filed as inconclusive are left out. Calls of active or inactive are those of the source. Unless noted, calls follow the shape of the dose curve; as a rule, active = well fitted curve in the direction sought with a large enough effect in the repeat runs; inconclusive = weak or mixed curves; inactive = no such curve, though single readings can be large; an effect the other way counts as inactive or inconclusive.

Key:
[1] = molecular target: Progesterone receptor (Homo sapiens) (UniProt P06401); test: qHTS assay to identify small molecule agonists of the progesterone receptor (PR) signaling pathway (AID 1346784; calls by dose curve; also: nearly all actives have a fitted effect of over 30% in size)
Sequence of Progesterone receptor (Homo sapiens) (P06401 whole entry, looked up): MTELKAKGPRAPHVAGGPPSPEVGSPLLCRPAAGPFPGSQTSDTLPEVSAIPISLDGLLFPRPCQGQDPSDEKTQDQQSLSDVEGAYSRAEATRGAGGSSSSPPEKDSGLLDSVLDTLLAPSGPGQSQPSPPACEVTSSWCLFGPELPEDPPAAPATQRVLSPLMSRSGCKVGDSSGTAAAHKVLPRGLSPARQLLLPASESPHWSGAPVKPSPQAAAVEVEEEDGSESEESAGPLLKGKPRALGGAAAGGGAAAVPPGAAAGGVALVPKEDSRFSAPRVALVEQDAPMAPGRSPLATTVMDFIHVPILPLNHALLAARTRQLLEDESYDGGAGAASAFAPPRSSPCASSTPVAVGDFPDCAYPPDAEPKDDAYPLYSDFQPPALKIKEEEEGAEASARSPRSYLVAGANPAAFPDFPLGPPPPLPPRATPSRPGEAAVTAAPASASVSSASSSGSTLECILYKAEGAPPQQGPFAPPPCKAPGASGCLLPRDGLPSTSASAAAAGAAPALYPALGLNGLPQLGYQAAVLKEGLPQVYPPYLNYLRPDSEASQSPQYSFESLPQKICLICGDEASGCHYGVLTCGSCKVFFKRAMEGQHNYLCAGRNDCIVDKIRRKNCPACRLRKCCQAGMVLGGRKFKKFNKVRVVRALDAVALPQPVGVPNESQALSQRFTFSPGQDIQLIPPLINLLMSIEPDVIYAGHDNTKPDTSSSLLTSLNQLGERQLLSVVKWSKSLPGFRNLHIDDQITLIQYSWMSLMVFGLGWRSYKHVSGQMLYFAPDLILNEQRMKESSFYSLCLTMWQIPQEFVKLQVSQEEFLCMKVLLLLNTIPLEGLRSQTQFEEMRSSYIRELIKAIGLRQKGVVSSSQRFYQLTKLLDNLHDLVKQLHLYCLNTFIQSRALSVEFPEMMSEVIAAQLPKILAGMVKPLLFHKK
How it was run: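 Reporter assay, GripTite PR-UAS-bla HEK 293T cells: 16 hr exposure to DMSO-dissolved compounds at 37C, 5% CO2, in steroid-depleted (2% charcoal-stripped FBS) medium; beta-lactamase measured by FRET fluorescence.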

[2] = molecular target: Progesterone receptor (Homo sapiens) (UniProt P06401); test: qHTS assay to identify small molecule antagonists of the progesterone receptor (PR) signaling pathway (AID 1346795; active = well fitted inhibition curve with a large enough effect in the signal ratio in the repeat runs, not every such curve was filed as active; the % refers to the signal ratio)
How it was run: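 Stimulus R5020 at 1 nM final; cells HEK293T PR-UAS-bla; medium with 2% charcoal-stripped FBS; compound exposure 16 hr at 37C, 5% CO2; detection by FRET beta-lactamase substrate, 2 hr, room temperature.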

[3] = qHTS assay to identify small molecule antagonists of the progesterone receptor (PR) signaling pathway - cell viability counter screen (AID 1346798); also: series mostly up to about 92 µM; nearly all actives have a fitted effect of over 50% in size
How it was run: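 In the same plates used for the beta-lactamase readout, cell viability of compound- and R5020-treated PR-UAS-bla HEK293T cells (16 hr, 37C) was assessed by CellTiter-Glo luminescence.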

[4] = qHTS assay to identify small molecule antagonists of the TGF-beta/Smad signaling pathway - cell viability counter screen (AID 1346824); also: nearly all actives have a fitted effect of over 50% in size
How it was run: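 SBE-bla HEK 293T cells were plated overnight at 37 C, then given compounds in DMSO plus TGF-beta1 (added as 0.25 ng/mL solution) for 5 hr. After the bla read, CellTiter-Glo was added to the same wells and luminescence read after 30 min at room temperature.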

[5] = qHTS assay to identify small molecule agonists of the TGF-beta/Smad signaling pathway - cell viability counter screen (AID 1346829); also: top concentration of the series differs between compounds; nearly all actives have a fitted effect of over 45% in size
How it was run: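 Here the cytotoxicity of library compounds is measured in SBE-bla HEK 293T cells treated for 5 hr, using CellTiter-Glo added to wells already read for the beta-lactamase reporter.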

[6] = qHTS assay to identify small molecule agonists of the TGF-beta/Smad signaling pathway (AID 1346859; active = well fitted activation curve with a large enough effect in the signal ratio in the repeat runs, not every such curve was filed as active; the % refers to the signal ratio; also: series mostly up to about 77 µM)
How it was run: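 Screening used HEK 293T SBE-bla cells at 4,000/well. Test agents: 5 hr, 37 C. Detection: FRET substrate, 2 hr RT, then excitation 405 nm with emissions at 460 and 530 nm.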

[7] = molecular target: Thyrotropin-releasing hormone receptor (Homo sapiens) (UniProt P34981); test: qHTS assay to identify small molecule antagonists of the thyrotropin-releasing hormone receptor (TRHR) signaling pathway (AID 1346877; active = well fitted inhibition curve with a large enough effect in the repeat runs, not every such curve was filed as active; also: series mostly up to about 51 µM)
Sequence of Thyrotropin-releasing hormone receptor (Homo sapiens) (P34981 whole entry, looked up): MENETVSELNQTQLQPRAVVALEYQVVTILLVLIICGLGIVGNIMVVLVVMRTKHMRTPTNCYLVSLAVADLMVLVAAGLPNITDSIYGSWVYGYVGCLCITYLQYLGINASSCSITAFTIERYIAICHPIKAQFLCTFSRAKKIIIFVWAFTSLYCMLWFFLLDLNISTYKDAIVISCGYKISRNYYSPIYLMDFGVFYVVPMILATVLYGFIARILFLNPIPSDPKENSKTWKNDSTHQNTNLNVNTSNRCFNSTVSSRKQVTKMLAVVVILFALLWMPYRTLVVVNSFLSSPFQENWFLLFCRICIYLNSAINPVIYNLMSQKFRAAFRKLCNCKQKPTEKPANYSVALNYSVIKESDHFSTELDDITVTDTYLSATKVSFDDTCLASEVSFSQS
How it was run: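 Intracellular calcium fluorescence, read kinetically every second over 3 min, reports TRH-evoked signalling in HEK293 cells carrying TRHR. Test compounds were added 5 min ahead of a 1 nM TRH challenge.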

[8] = molecular target: Thyrotropin-releasing hormone receptor (Homo sapiens) (UniProt P34981); test: qHTS assay to identify small molecule agonists of the thyrotropin-releasing hormone receptor (TRHR) signaling pathway (AID 1346891; calls by dose curve; also: series mostly up to about 58 µM)
How it was run: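 Readout was intracellular calcium fluorescence in TRHR-Hek293 cells. Cells were incubated 18 h, dye-loaded 2 h at 37 °C, and treated with compound in agonist mode.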

[9] = Caspase-3/7 induction in HepG2 cells by small molecules, qHTS assay (AID 1346978); also: nearly all actives have a fitted effect of over 15% in size
How it was run: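 Wild-type HepG2 cells (2,000/well) were settled 5 h at 37 C, 5% CO2, then exposed to compounds in DMSO for 17 h. Caspase-3/7 activity was read by luminescence 30 min after adding Caspase-Glo 3/7 reagent at room temperature.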

[10] = Caspase-3/7 induction in CHO-K1 cells by small molecules, qHTS cell viability counter screen (AID 1346979); also: nearly all actives have a fitted effect of over 35% in size
How it was run: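 Following a 5hr settling period, CHO-K1 cells at 1,500 per well received DMSO-dissolved compounds. Cell viability was quantified 16hr later by CellTiter-Fluor fluorescence, measured after 1hr with reagent at 37C.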

[11] = Caspase-3/7 induction in CHO-K1 cells by small molecules, qHTS assay (AID 1346980); also: nearly all actives have a fitted effect of over 15% in size
How it was run: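 Wild-type cells were seeded at 1,500 per well and settled 5 hr at 37 C, 5% CO2, then exposed to DMSO-dissolved compounds for 17 hr. Caspase-Glo 3/7 reagent was added, and luminescence was read after 30min at room temperature.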

[12] = molecular target: Nuclear receptor subfamily 1 group I member 2 (Homo sapiens) (UniProt O75469); test: Human pregnane X receptor (PXR) small molecule agonists, qHTS assay (AID 1346982); also: nearly all actives have a fitted effect of over 35% in size
Sequence of Nuclear receptor subfamily 1 group I member 2 (Homo sapiens) (O75469 whole entry, looked up): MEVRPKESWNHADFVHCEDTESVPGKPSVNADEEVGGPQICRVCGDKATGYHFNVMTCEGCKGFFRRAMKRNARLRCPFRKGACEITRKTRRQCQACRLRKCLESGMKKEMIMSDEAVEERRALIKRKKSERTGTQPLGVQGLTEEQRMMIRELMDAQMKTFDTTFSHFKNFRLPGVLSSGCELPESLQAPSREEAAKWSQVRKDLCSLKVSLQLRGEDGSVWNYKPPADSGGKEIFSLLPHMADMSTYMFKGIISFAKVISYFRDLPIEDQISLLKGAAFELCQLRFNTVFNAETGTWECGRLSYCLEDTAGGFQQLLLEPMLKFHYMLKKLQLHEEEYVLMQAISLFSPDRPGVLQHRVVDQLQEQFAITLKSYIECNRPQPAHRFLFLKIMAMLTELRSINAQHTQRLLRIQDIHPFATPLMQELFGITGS
How it was run: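 Luciferase signal from ONE-Glo (30 min, room temperature) measured activation of hPXR-driven CYP3A4 reporter expression in PXR-Luc HepG2 cells treated with compounds for 24 hr at 37 C.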

[13] = molecular target: Nuclear receptor subfamily 1 group I member 2 (Rattus norvegicus) (UniProt Q9R1A7); test: Rat pregnane X receptor (rPXR) activation by small molecules, qHTS assay (AID 1346983); conditions: rPXR luciferase reporter cells, One-Glo luminescence, 24 h; active compounds read high; also: nearly all actives have a fitted effect of over 20% in size
Sequence of Nuclear receptor subfamily 1 group I member 2 (Rattus norvegicus) (Q9R1A7 whole entry, looked up): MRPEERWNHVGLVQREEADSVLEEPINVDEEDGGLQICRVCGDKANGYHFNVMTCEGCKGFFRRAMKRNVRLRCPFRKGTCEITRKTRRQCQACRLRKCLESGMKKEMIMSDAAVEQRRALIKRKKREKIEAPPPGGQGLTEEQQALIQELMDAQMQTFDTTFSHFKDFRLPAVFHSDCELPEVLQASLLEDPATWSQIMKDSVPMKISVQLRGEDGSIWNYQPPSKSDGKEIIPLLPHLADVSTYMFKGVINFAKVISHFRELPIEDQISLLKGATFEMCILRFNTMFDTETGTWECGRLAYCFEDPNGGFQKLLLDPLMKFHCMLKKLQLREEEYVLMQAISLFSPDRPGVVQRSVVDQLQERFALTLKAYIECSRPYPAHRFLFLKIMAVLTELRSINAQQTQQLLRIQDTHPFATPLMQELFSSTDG
How it was run: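 Cell-based rPXR luciferase reporter assay, 2,000 cells per well, rested 5hr at 37 C before compound addition in DMSO, then 24 hr at 37 C. One-Glo reagent was added and luminescence read after 30 min at room temperature.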

[14] = molecular target: Nuclear receptor subfamily 1 group I member 2 (Homo sapiens) (UniProt O75469); test: CYP3A4 induction through human pregnane X receptor (PXR) by small molecules, qHTS assay (AID 1346984); also: nearly all actives have a fitted effect of over 40% in size
How it was run: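 Luminescence readout: luciferase signal after One-Glo (30 min, room temperature), following 3 h at 37C with 3uM final Luciferin-IPA P450 substrate. Cells were DPX-2 (HepG2, PXR/CYP3A4-luc co-transfected) dosed for 24 h.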

[15] = molecular target: Nuclear receptor subfamily 1 group I member 2 (Homo sapiens) (UniProt O75469); test: Human pregnane X receptor (PXR) activation by small molecules, qHTS assay (AID 1346985); also: nearly all actives have a fitted effect of over 40% in size
How it was run: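 DPX-2 cells (HepG2 co-transfected with a PXR response element and a CYP3A4-promoter luciferase construct) were seeded at 2,000 per well, rested 5 hr at 37C, then exposed to DMSO-dissolved compounds for 24 hr. Activation was read as luciferase luminescence.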

[16] = molecular target: Cytochrome P450 2D6 (Homo sapiens) (UniProt P10635); test: Cytochrome P450 Family 2 Subfamily D Member 6 (CYP2D6) small molecule antagonists: luciferase reporter qHTS assay (AID 1671196); also: series mostly up to about 120 µM; nearly all actives have a fitted effect of over 50% in size
Sequence of Cytochrome P450 2D6 (Homo sapiens) (P10635 whole entry, looked up): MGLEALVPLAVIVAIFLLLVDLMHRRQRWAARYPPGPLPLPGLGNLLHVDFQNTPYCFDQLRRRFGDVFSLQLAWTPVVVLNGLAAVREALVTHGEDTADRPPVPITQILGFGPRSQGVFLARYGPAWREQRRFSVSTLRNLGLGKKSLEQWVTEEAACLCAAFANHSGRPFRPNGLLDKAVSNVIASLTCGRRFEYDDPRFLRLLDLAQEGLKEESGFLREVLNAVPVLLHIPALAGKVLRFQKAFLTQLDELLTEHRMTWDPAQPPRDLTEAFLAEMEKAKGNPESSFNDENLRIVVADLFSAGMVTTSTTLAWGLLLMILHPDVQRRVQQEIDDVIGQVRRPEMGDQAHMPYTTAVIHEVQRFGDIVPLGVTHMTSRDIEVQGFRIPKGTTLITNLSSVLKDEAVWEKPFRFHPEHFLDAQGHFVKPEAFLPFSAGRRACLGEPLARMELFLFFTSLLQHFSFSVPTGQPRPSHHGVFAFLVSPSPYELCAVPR
How it was run: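 Read-out is luminescence from luciferin formed by CYP2D6 turnover of a proluciferin substrate, recorded as relative luminescence units. Reactions ran 1 h at room temperature after NADPH regeneration solution was added.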

[17] = molecular target: Cytochrome P450 2C19 (Homo sapiens) (UniProt P33261); test: Cytochrome P450 Family 2 Subfamily C Member 19 (CYP2C19) small molecule antagonists: luciferase reporter qHTS assay (AID 1671197); also: series mostly up to about 120 µM; nearly all actives have a fitted effect of over 65% in size
Sequence of Cytochrome P450 2C19 (Homo sapiens) (P33261 whole entry, looked up): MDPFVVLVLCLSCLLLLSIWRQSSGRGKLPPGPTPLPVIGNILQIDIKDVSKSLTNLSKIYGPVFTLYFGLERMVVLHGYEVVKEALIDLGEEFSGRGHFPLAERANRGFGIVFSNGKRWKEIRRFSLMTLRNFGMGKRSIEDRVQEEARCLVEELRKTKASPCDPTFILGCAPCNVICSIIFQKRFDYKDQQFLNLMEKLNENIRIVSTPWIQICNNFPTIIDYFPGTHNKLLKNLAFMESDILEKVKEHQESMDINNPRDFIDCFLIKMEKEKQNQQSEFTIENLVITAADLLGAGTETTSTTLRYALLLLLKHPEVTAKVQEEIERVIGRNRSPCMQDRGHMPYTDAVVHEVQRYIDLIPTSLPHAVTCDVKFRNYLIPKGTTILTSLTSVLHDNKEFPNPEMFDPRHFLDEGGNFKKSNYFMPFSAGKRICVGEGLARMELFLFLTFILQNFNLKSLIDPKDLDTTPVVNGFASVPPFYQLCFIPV
How it was run: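 Light output is proportional to CYP2C19 activity: proluciferin substrate is converted to luciferin, then detected by a luciferin detection reagent that also stops the 1 h, 37C NADPH-driven reaction. Ketoconazole serves as positive control.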

[18] = Caspase-3/7 induction in HepG2 cells by small molecules, qHTS cell viability counter screen (AID 1346981); also: series mostly up to about 92 µM; nearly all actives have a fitted effect of over 30% in size
How it was run: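 HepG2, WT, 2,000 cells/well; 5 hr pre-incubation 37 C/5% CO2; compound pin-transferred from DMSO; 16 hr exposure; CellTiter-Fluor, 1 hr; fluorescence read.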

[19] = qHTS assay to identify small molecule agonists of the progesterone receptor (PR) signaling pathway - cell viability counter screen (AID 1346799; calls by dose curve; also: nearly all actives have a fitted effect of over 45% in size)
How it was run: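 Multiplexed viability read: CellTiter-Glo luminescence, 30 min RT, following LiveBLAzer FRET measurement on PR-UAS-bla HEK293T cells exposed to compounds 16 hr.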

[20] = Human pregnane X receptor (PXR) small molecule agonists, qHTS cell viability counter screen (AID 1346977); also: nearly all actives have a fitted effect of over 50% in size
How it was run: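 In each well, the PXR reporter HepG2 line was checked for viability: CellTiter-Fluor reagent added 23hr post-dosing, fluorescence read after 1hr incubation at 37C.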
% is scaled to controls: 0 for no effect and ±100 for the full control effect.

CC(C[N+](C)(C)C)OC(N)=O (stereo not drawn)
inactive: Potency [1] | Potency [2] | Potency [3] | Potency [4] | outcome [5] | outcome [6] | outcome [7] | outcome [8] | Potency [9] | Potency [10] | outcome [11] | Potency [12] | max activation [13] 0.875% | Potency [14] | Potency [15] | Potency [16] | Potency [17]

O=C(O)COc1nn(Cc2ccccc2)c2ccccc12
inactive: Potency [1] | Potency [2] | Potency [3] | Potency [4] | outcome [5] | outcome [7] | outcome [8] | Potency [9] | outcome [11] | Potency [18] | Potency [12] | max activation [13] -0.954% | Potency [14] | Potency [15] | Potency [16] | Potency [17]

COCCCOCCCOC
inactive: Potency [1] | Potency [2] | Potency [3] | Potency [4] | outcome [5] | outcome [6] | outcome [7] | outcome [8] | Potency [9] | Potency [10] | outcome [11] | Potency [12] | Potency [16] | Potency [17]

N[C@H](C(=O)O)c1ccc(O)cc1
inactive: activation [1] -0.625% [at 19 µM] | Potency [2] | activity change, negative = cytotoxicity [19] -6.4% [at 19 µM] | viability change, negative = cytotoxic [4] 1.75% [at 15.8 µM] | activity change, negative = cytotoxicity [5] -0.107% [at 15.8 µM] | activation [6] -1.41% [at 15.8 µM] | activity, negative = inhibition [7] 3.01% [at 10.5 µM] | activation [8] 0.371% [at 11.8 µM] | activity change, negative = cytotoxicity [20] 0.445% [at 19 µM] | caspase activation [9] -0.122% [at 19 µM] | Potency [10] | caspase-3/7 activation [11] -0.938% [at 19 µM] | activity change, negative = cytotoxicity [18] 0.561% [at 19 µM] | activation [12] -2.7% [at 19 µM] | max activation [13] -1.63% | Potency [14] | Potency [15] | activity change, negative = inhibition [16] -10.2% [at 23.6 µM] | Potency [17]

C=C(C)CS(=O)(=O)O
inactive: Potency [1] | Potency [2] | Potency [3] | Potency [4] | outcome [5] | outcome [6] | outcome [8] | Potency [20] | Potency [9] | Potency [10] | Potency [18] | Potency [12] | Potency [16] | Potency [17]

Cc1[nH]c(=O)c(C#N)cc1-c1ccc2nccn2c1
inactive: Potency [1] | Potency [2] | Potency [3] | Potency [4] | outcome [5] | outcome [6] | outcome [8] | Potency [20] | Potency [9] | Potency [10] | outcome [11] | Potency [18] | Potency [12] | max activation [13] 0.264% | Potency [14] | Potency [15] | Potency [16] | Potency [17]
